Experimental findings from PubChem BioAssay (NCI) are described below.

Compounds without any hit were thinned out: in the full panel of roughly 83,000, 20% have a hit.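 The test compound was applied at a single concentration to cells in 96-well plates for 48 hours, and percent growth was recorded.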 The source made the active and inactive calls. How the source made its calls: active means growth percent below 10; inactive means the rest.

The test system of the assay is CAKI-1 renal. Nature of the assay: NCI-60 one-dose screen, 48 h (100 = growth as untreated, 0 = no growth, -100 = all killed). The note with it: 10 µM unless noted.
Regarding `Nc1cc2nc3ccccc3sc-2cc1=O`, the growth was 56.3% (inactive). With `Cc1noc(C)c1-c1cc(O)cc(C(O)c2ccccc2)c1` (centres undefined) the figure was 23.8% (inactive). With `CCCCCC(=O)N(CCCC)CCCC` the figure was 92% (inactive); with `COc1ccc(/C=N\NC(=O)c2ccncc2)cc1O`, 90.4% (inactive); with `O=C(Cn1cc(CN2C(=O)c3ccccc3S2(=O)=O)nn1)Nc1ccc([N+](=O)[O-])cc1Cl`, 91.8% (inactive). Next, `Oc1ccc(Nc2nccc(-c3ccc4ccccc4c3)n2)cc1`: 27.2% (inactive); `O=C1C=CC(=O)c2c1nc1n2CCCC1`: 95.7% (inactive); `Cc1cc(Nc2nc(N3CCOCC3)nc3ccccc23)n[nH]1`: 9.88% (active). On to `Cc1ccc(C2CC3c4ccccc4C2C2CCCCN32)cc1` (centres undefined), for which the growth was 95% (inactive). Next, `Cc1csc2ccc(Cl)cc12`: 96.9% (inactive); `O=S(=O)(Nc1ccc(F)c(Cl)c1)c1ccc(-c2cnc(C3CC3)o2)cc1`: 32.5% (inactive). With `CC#Cc1nc2ccccc2c(=O)[nH]1` the figure was 54.5% (inactive); with `C[C@H](CCC(=O)O)[C@H]1CC[C@H]2[C@@H]3CC[C@@H]4/C(=C\c5ccco5)C(=O)/C(=C\c5ccco5)C[C@]4(C)[C@H]3CC[C@]12C`, 55.6% (inactive).

In the case of `Cc1cc(Nc2nc(-c3cccnc3)nc3ccccc23)n[nH]1`, the growth is 2.35% (active). With `COc1cc(OC)c(/C=C/c2cc[n+](C)c3ccccc23)c(OC)c1` the figure was 67.1% (inactive); with `CCCCCCCCCCCCCCCC[N+]1(CC)CCCC1`, -41.8% (active); with `CC(=O)OCC(=O)C1CCC=CC1OC(C)=O` (centres undefined), 93.4% (inactive).

As for `COC1C/C(=N\O)C2OC(c3ccccc3)OCC2O1` (centres undefined), the growth is 97.9% (inactive). With `CC[C@H](Nc1nc(N)nc(C)c1C#N)c1nc2cccc(NCc3ccc(C(=O)NO)cc3)c2c(=O)n1-c1ccccc1` the figure was 13.2% (inactive); with `Cc1nn(-c2ccccc2)c2nc(C)n(-c3ccc(Br)cc3)c(=O)c12`, 26.9% (inactive).

As to `Cc1ccc2c(NCCCN(C)C)c3c(C)nn(C)c3nc2c1`, the growth is 14.5% (inactive). With `NC(CC(=O)O)C(=O)OCc1ccccc1` (centres undefined) the figure was 79.9% (inactive). With `NCCN1CCN(c2nccc(-c3ccc4ccccc4c3)n2)CC1`, the growth was 45.3% (inactive). With `Nc1ccc(Nc2nccc(-c3ccc4ccccc4c3)n2)cc1` the figure was 32% (inactive); with `CCCNc1nc(SC)nc(-c2cccc(N)c2)c1C#N`, 73% (inactive); with `CN(C)CCOc1ccc(-c2nc3ccc(-c4nc5ccc(N6CCN(C)CC6)cc5[nH]4)cc3[nH]2)cc1`, 89.6% (inactive). Next, `CCCCCCCCCCCCN1CCCC(C)C1` (centres undefined): 68.7% (inactive); `COc1ccc(-c2nc(Nc3cc(C)[nH]n3)c3ccccc3n2)cc1`: 15.9% (inactive). With `CN[C@@]12CC3(C=CC(=O)C=C3)O[C@]1(Cc1ccc(OC)cc1)N(C)C(=O)N2` the figure was 72.9% (inactive); with `COc1cc2cc(COc3nccc(-c4ccc(Cl)cc4)n3)c(=O)[nH]c2cc1OC`, 86.5% (inactive); with `Cc1ccc(S(=O)(=O)N(CCc2ccc(Cl)cc2)S(=O)(=O)c2ccc(C)cc2)cc1`, 72.8% (inactive). With `CC[C@H](Nc1cc(C)nc(N)n1)c1nc2cccc(NCc3ccc(C(=O)NO)cc3)c2c(=O)n1-c1ccccc1`, the growth was 71.8% (inactive). As for `CN1CCCCC1CCN1c2ccccc2Sc2ccc(Br)cc21` (centres undefined), the growth is 55.6% (inactive). Next, `O=C1Nc2ccc(Br)cc2C12CC(c1ccccc1)=NN2` (centres undefined): 51.5% (inactive). Next, `O=C(N/N=C/c1ccc(O)cc1O)c1cccnc1`: 13.4% (inactive); `O=C(Nc1ccc(F)cc1)Nc1ccc(CCO)cc1`: 103% (inactive). With `C[C@@H]1CC[C@@H]2[C@@H]1[C@H](OC(=O)/C=C/c1ccccc1)[C@]1(C3CCCCC3)C[C@@H](OC(=O)CO)[C@@]2(C)O1` the figure was 16.4% (inactive); with `O=C1Nc2ccccc2/C1=C/C(=N/c1nnc(-c2ccccc2)s1)c1ccccc1`, -10.2% (active); with `CCCCCCCCOC(=O)CC[C@@H](C)[C@H]1CC[C@H]2[C@@H]3[C@H](OC(=O)CCN)C[C@@H]4C[C@H](OC(=O)CCN)CC[C@]4(C)[C@H]3C[C@H](OC(=O)CCN)[C@]12C`, 108% (inactive).
